# Data from PubChem BioAssay (EPA / NIEHS).
# Inconclusive results are not listed. Active and inactive are the calls of the source. Rule for the calls: active = hit-call score of the fitted dose curve at least 0.9, where 1 is the maximum; inconclusive = response in the unintended direction; inactive = score below 0.9.
# Tests used:
# [1] = tested on: 5-hydroxytryptamine receptor 2C (pig); assay: NVS_GPCR_p5HT2C: NovaScreen (NVS) G Protein-Coupled Receptor Assay for pig Serotonin, 5-Hydroxytryptamine Receptor 2C (5HT2C) (AID 2283288)
# How it was run: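 Radioligand displacement on membranes from pig choroid plexus, detected by filter scintillation counting after 1 h. Tested first at a single 25 uM in duplicate, then in concentration-response for actives; DMSO served as baseline.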
# [2] = biological target: mouse Cholecystokinin, CCK2 Receptor (CCKB), Cckbr (gene 12426) (UniProt P56481); assay: NVS_GPCR_mCKKBCentral: NovaScreen (NVS) G Protein-Coupled Receptor Assay for mouse Cholecystokinin, CCK2 Receptor (CCKB) (AID 2283293)
# mouse Cholecystokinin, CCK2 Receptor (CCKB), Cckbr (gene 12426), sequence (P56481 whole entry, looked up): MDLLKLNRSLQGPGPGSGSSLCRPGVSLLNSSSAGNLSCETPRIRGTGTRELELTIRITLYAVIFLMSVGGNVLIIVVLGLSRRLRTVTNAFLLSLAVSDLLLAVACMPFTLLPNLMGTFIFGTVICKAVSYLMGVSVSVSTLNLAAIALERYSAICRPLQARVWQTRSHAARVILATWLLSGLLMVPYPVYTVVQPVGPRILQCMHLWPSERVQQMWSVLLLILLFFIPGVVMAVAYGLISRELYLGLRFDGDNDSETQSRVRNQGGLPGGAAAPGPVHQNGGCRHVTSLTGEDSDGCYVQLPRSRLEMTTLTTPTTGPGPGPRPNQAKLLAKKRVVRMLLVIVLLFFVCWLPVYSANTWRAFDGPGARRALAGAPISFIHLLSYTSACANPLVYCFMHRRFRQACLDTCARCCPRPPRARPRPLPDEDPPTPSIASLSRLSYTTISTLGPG
# How it was run: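 Mouse forebrain membrane preparation incubated 2 h with chemical and radioligand; bound radioactivity counted after filtration. Single-concentration duplicate screen at 25 uM, then concentration series to 50 uM max for hits, DMSO as baseline.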
# [3] = biological target: guinea pig Serotonin, 5-Hydroxytryptamine Receptor 4 (5HT4), HTR4 (gene 100135548) (UniProt O70528); assay: NVS_GPCR_g5HT4: NovaScreen (NVS) G Protein-Coupled Receptor Assay for guinea pig Serotonin, 5-Hydroxytryptamine Receptor 4 (5HT4) (AID 2283294)
# guinea pig Serotonin, 5-Hydroxytryptamine Receptor 4 (5HT4), HTR4 (gene 100135548), sequence (O70528 whole entry, looked up): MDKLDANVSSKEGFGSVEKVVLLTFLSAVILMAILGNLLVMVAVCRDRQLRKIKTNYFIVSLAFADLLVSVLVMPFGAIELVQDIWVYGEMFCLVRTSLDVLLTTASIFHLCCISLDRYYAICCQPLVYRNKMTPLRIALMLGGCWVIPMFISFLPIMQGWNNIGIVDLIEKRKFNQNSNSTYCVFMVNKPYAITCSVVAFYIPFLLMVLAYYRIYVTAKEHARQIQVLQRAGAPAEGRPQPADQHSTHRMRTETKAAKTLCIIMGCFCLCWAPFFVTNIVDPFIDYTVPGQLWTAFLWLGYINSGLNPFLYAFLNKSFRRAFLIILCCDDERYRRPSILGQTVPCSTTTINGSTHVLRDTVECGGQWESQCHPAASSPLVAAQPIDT
# How it was run: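 Compounds first screened in duplicate at 25 uM, actives followed up in concentration series. Binding measured as displacement of specific radioligand from guinea pig striatal membranes, 1 h, filter-based scintillation read-out versus DMSO baseline.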
# [4] = biological target: rat Serotonin, 5-Hydroxytryptamine Receptor (5HT), Non-Selective Binding, Htr1a (gene 24473) (UniProt P19327); assay: NVS_GPCR_r5HT_NonSelective: NovaScreen (NVS) G Protein-Coupled Receptor Assay for rat Serotonin, 5-Hydroxytryptamine Receptor (5HT), Non-Selective Binding (AID 2283295)
# rat Serotonin, 5-Hydroxytryptamine Receptor (5HT), Non-Selective Binding, Htr1a (gene 24473), sequence (P19327 whole entry, looked up): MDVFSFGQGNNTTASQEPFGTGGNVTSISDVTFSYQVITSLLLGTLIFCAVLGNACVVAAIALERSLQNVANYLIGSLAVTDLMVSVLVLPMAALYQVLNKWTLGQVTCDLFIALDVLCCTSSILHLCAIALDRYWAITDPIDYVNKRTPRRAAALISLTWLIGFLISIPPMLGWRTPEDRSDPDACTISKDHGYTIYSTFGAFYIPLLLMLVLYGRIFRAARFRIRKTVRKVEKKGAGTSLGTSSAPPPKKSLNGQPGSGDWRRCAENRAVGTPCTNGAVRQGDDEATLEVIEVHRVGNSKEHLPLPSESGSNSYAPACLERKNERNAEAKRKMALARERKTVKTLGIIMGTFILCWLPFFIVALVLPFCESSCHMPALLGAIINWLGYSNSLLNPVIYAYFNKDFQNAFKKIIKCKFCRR
# How it was run: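 Rat cortex membrane preparation incubated 1 h with radioligand and test chemical; bound radioactivity counted after filtration. Screening began in duplicate at 25 uM with concentration-series follow-up; fitting relative to DMSO.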
# [5] = tested on: rabbit Platelet Activating Factor Receptor (PAF), gene 100354046; assay: NVS_GPCR_rabPAF: NovaScreen (NVS) G Protein-Coupled Receptor Assay for rabbit Platelet Activating Factor Receptor (PAF) (AID 2283287)
# How it was run: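 Rabbit platelet membrane preparation; radioligand displacement read by filter-based scintillation counting 1 h after dosing, loss of signal versus DMSO. Primary screen in duplicate at 25 uM, actives followed up in concentration series.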
# [6] = biological target: rat Adrenergic, Alpha 1, Non-selective Receptor (Adra1), Adra1a (gene 29412) (UniProt P43140); assay: NVS_GPCR_rAdra1_NonSelective: NovaScreen (NVS) G Protein-Coupled Receptor Assay for rat Adrenergic, Alpha 1, Non-selective Receptor (Adra1) (AID 2283289)
# rat Adrenergic, Alpha 1, Non-selective Receptor (Adra1), Adra1a (gene 29412), sequence (P43140 whole entry, looked up): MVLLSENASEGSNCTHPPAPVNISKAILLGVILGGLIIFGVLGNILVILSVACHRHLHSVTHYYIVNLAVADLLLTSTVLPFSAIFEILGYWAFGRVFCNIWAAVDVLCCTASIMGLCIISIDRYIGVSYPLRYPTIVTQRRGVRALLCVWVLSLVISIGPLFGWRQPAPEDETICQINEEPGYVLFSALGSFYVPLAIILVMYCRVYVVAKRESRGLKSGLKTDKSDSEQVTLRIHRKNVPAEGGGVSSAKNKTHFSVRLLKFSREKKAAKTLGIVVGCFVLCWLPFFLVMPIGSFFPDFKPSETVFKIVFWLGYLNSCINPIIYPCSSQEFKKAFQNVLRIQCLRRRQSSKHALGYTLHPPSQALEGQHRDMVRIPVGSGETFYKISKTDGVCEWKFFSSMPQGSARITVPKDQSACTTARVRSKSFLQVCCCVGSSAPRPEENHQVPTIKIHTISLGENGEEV
# How it was run: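 Chemicals first screened in duplicate at 25 uM, then actives tested in concentration series up to 50 uM. Binding measured as displacement of radioligand from rat forebrain membrane receptors, 1 h, filtration with scintillation readout; DMSO baseline.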
# [7] = biological target: human Opioid Receptor Mu (Opiate Mu), OPRM1 (gene 4988) (UniProt P35372); assay: NVS_GPCR_hOpiate_mu: NovaScreen (NVS) G Protein-Coupled Receptor Assay for human Opioid Receptor Mu (Opiate Mu) (AID 2283290);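 note: hits lower bound tracer signal versus DMSO meaning displacement of the ligand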
# human Opioid Receptor Mu (Opiate Mu), OPRM1 (gene 4988), sequence (P35372 whole entry, looked up): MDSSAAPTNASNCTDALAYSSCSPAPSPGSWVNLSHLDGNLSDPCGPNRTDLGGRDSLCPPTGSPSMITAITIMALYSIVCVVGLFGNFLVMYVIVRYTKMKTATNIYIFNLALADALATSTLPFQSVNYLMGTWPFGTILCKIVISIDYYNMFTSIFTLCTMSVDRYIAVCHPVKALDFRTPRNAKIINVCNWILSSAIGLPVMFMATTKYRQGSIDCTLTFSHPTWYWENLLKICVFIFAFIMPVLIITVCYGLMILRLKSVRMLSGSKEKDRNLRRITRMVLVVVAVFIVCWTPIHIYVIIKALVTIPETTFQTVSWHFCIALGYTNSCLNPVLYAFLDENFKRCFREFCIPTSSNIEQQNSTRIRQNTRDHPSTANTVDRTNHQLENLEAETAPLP
# How it was run: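 Here, radioligand binding to CHO-extracted receptor was measured after 2.5 h using filter-based scintillation detection. Initial single-concentration screening used 25 uM in duplicate with plate controls; confirmed actives went to concentration-response testing.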
# [8] = biological target: guinea pig Bradykinin Receptor B2 (BK2), BDKRB2 (gene 100135486) (UniProt O70526); assay: NVS_GPCR_gBK2: NovaScreen (NVS) G Protein-Coupled Receptor Assay for guinea pig Bradykinin Receptor B2 (BK2) (AID 2283292)
# guinea pig Bradykinin Receptor B2 (BK2), BDKRB2 (gene 100135486), sequence (O70526 whole entry, looked up): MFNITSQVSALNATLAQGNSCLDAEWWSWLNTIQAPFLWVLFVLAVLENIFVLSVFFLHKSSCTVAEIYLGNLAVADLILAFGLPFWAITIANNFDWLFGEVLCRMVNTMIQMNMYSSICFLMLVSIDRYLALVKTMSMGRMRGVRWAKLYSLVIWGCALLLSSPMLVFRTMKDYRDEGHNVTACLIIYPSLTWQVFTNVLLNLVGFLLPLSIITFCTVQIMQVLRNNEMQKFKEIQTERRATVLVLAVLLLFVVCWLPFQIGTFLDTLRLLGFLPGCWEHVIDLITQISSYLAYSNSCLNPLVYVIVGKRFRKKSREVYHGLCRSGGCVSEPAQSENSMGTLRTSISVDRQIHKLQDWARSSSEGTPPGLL
# How it was run: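 Guinea pig ileum membrane preparation incubated 1 h with radioligand and test chemical; bound counts measured after filtration. Primary duplicate screening at 25 uM, then singleton concentration series with a 50 uM top dose; DMSO as baseline.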
# [9] = biological target: rat Adrenergic, Alpha 1A Receptor (Adra1A), Adra1a (gene 29412) (UniProt P43140); assay: NVS_GPCR_rAdra1A: NovaScreen (NVS) G Protein-Coupled Receptor Assay for rat Adrenergic, Alpha 1A Receptor (Adra1A) (AID 2283296)
# rat Adrenergic, Alpha 1A Receptor (Adra1A), Adra1a (gene 29412), sequence (P43140 whole entry, looked up): as the sequence (P43140 whole entry, looked up) above
# How it was run: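 Filter radiodetection after 1 h competitive binding on CEC-pretreated rat cortical membranes. Duplicate single-point screening at 25 uM; active chemicals retested across concentration series.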
# [10] = tested on: guinea pig Atrionatriuretic Peptide Receptor A (ANPA), gene 100135578; assay: NVS_GPCR_gANPA: NovaScreen (NVS) G Protein-Coupled Receptor Assay for guinea pig Atrionatriuretic Peptide Receptor A (ANPA) (AID 2283291)
# How it was run: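 Displacement of specific radioligand from guinea pig cerebellum membranes was read by scintillation after 1 h. A duplicate single-point screen at 25 uM was followed by a concentration series up to 50 uM, analysed relative to DMSO.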
smiles,measurement,setting,value
Clc1ccc(C(c2ccc(Cl)cc2)C(Cl)Cl)cc1,outcome,[1],inactive
CCCCCOC(=O)c1ccccc1C(=O)OCCCCC,outcome,[2],inactive
same,outcome,[3],inactive
OCCCl,outcome,[4],inactive
[Cl-].[Cl-].[Hg+2],AC50,[5],36.7 µM (active)
same,AC50,[6],2.86 µM (active)
same,AC50,[7],0.197 µM (active)
same,AC50,[8],25 µM (active)
same,AC50,[2],38.6 µM (active)
same,AC50,[3],7.68 µM (active)
same,AC50,[9],12.1 µM (active)
Oc1ccccc1Cl,outcome,[5],inactive
N#CC(Br)(Br)C(N)=O,outcome,[7],inactive
O=C(N[C@H](c1ccccc1)[C@@H]1CN2CCC1CC2)c1c(Cl)ccc(C(F)(F)F)c1Cl,AC50,[6],23.6 µM (active)
same,AC50,[7],10.1 µM (active)
same,AC50,[4],37.5 µM (active)
same,AC50,[9],18.1 µM (active)
COc1cc(C=O)cc2c1[C@H](COC(N)=O)[C@]1(OC(C)=O)ON2C[C@H]2[C@@H]1N2C(C)=O,outcome,[10],inactive
C=CCc1ccc2c(c1)OCO2,outcome,[6],inactive
CC(C)(O)c1cnn2c(-c3ccc(F)c(-c4c(F)cccc4C#N)c3)cnc2n1,outcome,[1],inactive
CCCSC(=O)N(CCC)CCC,outcome,[8],inactive
CC(C)COC(=O)c1ccccc1C(=O)OCC(C)C,outcome,[3],inactive
O=C(Oc1ccc(Br)cc1)N1CCN2CCC1CC2,outcome,[6],inactive
same,AC50,[3],14.8 µM (active)
CCNS(=O)(=O)C(F)(F)C(F)(F)C(F)(F)C(F)(F)C(F)(F)C(F)(F)C(F)(F)C(F)(F)F,outcome,[10],inactive
Cc1cccc(N)c1N,AC50,[1],16.8 µM (active)
Nc1ccc(Cl)cc1N,AC50,[7],39.5 µM (active)
CC(C)(C)C(O)(CCc1ccc(Cl)cc1)Cn1cncn1 (stereo not drawn),AC50,[5],16.7 µM (active)
CC(C)N(Cc1ccccc1)C(=O)C(C)(C)C,AC50,[5],13.1 µM (active)
COC(=O)Nc1nc2ccccc2[nH]1,outcome,[1],inactive
O=[N+]([O-])C(Br)(CO)CO,outcome,[7],inactive
same,outcome,[4],inactive
O=[N+]([O-])c1ccc(Oc2ccc(Cl)cc2Cl)cc1,outcome,[7],inactive
COP(=S)(OC)SCN1C(=O)c2ccccc2C1=O,AC50,[5],14.9 µM (active)
same,outcome,[7],inactive
Cc1ccc(N)c(N)c1,outcome,[3],inactive
CCOC(=O)[C@]1(c2ccccc2)Oc2ccccc2[C@@H]1N,AC50,[5],7.6 µM (active)
same,AC50,[1],1.29 µM (active)
same,AC50,[6],0.184 µM (active)
same,AC50,[7],13.1 µM (active)
same,AC50,[3],4.94 µM (active)
same,AC50,[4],2.49 µM (active)
same,AC50,[9],0.38 µM (active)
CCCCCCCCn1sccc1=O,AC50,[7],7.66 µM (active)
same,AC50,[3],20.2 µM (active)
CCC[CH2][Sn]([Cl])([CH2]CCC)[CH2]CCC,AC50,[5],5.79 µM (active)
same,AC50,[6],8.26 µM (active)
same,outcome,[7],inactive
same,AC50,[8],10.6 µM (active)
same,AC50,[2],2.25 µM (active)
same,AC50,[3],3 µM (active)
same,AC50,[4],12 µM (active)
same,AC50,[9],11.3 µM (active)
